Experimental data published in the supplement of paper PMC3334620.
Over roughly 33,000 sequences, “E-score (-0.5 to 0.5)” has its median near -0.011; the highest 2% begin near 0.28. What follows is part of a selection rich in the highest values, with near analogues and random picks from the rest.

target: T1, Gcr1 (UniProt P07261); experiment: PBM E-score (8-mer binding enrichment) (E-score (-0.5 to 0.5)); higher = stronger / more preferred TF binding; details: protein concentration: 100 nM; construct: GST-full length
T1 sequence: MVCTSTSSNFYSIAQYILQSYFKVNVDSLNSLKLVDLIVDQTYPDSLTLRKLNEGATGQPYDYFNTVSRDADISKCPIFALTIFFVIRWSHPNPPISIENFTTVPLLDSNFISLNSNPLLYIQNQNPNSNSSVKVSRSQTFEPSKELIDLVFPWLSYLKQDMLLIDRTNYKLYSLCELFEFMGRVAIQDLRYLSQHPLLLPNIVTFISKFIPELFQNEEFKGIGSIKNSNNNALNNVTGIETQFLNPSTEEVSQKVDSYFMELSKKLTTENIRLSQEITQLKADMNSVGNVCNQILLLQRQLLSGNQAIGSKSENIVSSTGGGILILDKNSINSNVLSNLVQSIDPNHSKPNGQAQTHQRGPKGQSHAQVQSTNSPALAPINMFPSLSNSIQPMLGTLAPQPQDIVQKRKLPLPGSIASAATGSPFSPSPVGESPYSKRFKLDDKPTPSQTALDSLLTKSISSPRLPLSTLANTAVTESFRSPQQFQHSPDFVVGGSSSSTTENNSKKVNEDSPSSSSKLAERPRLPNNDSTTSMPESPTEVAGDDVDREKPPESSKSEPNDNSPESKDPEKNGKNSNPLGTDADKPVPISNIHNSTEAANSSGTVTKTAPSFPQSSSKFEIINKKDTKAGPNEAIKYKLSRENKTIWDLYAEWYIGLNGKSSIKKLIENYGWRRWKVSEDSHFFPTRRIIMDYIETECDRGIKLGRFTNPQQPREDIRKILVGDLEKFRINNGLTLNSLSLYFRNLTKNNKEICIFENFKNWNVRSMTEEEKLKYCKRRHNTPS
Method in brief: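 Using PURExpress in vitro transcription/translation, GST-tagged yeast transcription factors were made in full-length or DNA-binding-domain form. These were applied at about 100-200 nM to double-stranded universal all-10-mer Agilent arrays, and bound protein was detected with fluorescent anti-GST. Scans were normalised with masliner before the Universal PBM Analysis Suite assigned E-scores to ungapped eight-base words pooled with their reverse complements.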

| Sequence | PBM E-score |
| --- | --- |
| ATAATGGA | 0.196 |
| CCGGAACA | -0.0359 |
| GATTAAGC | 0.0627 |
| GCAGGTAA | 0.0517 |
| AGTCCGTG | -0.0968 |
| CCGATGAC | -0.0977 |
| GGATCCAA | 0.299 |
| GAGAGGAA | 0.128 |
| TATTTAAA | 0.243 |
| CTCCAGCC | -0.183 |
| CTATTTAA | 0.309 |
| GCGTCTCA | 0.146 |
| ACAGGAAG | 0.455 |
| CCAGATAC | 0.294 |
| AAAATGGG | 0.29 |
| ATTTGGAA | 0.373 |
| AAATGGTT | 0.0753 |
| TGAGTCCA | 0.146 |
| ACGTCCAC | 0.104 |
| AAGTAGAA | 0.0726 |
| ACGGTAGA | 0.138 |
| ACGGCGCT | -0.00448 |
| AAATCCAT | 0.129 |
| GCGGCGCC | 0.324 |
| TGGAACCA | 0.357 |

| Sequence | PBM E-score |
| --- | --- |
| AATACAGG | 0.343 |
| AACCTGCA | -0.0327 |
| CTCCAATA | 0.075 |
| AAACAGGA | 0.363 |
| TAAGTGGA | 0.287 |
| TAAGCGGA | -0.143 |
| CAGGCAGA | -0.0141 |
| CCGTCTAA | 0.0045 |
| ATTGCCGC | -0.0608 |
| AATTCCAT | 0.191 |
| CATGCTGA | -0.229 |
| CTGTCTTC | 0.00215 |
| ACGAAGAA | -0.0157 |
| CGGGCTTA | 0.00411 |
| CGCCCCGA | -0.0435 |
| ATTGGATC | 0.193 |
| CCAAAGGC | -0.185 |
| ATAGCTGA | -0.0965 |
| AAACCAAA | 0.066 |
| CGGATTCC | 0.463 |
| GCGTATAC | 0.156 |
| AGGCGTCG | -0.0284 |
| AAAAGAAG | 0.309 |
| CAATCGAG | 0.00485 |
| AGTAGACT | -0.048 |

| Sequence | PBM E-score |
| --- | --- |
| CGCAACCG | 0.24 |
| ATTACAGC | -0.134 |
| AGGTTGCA | 0.125 |
| ATTTGGGG | 0.23 |
| ATTAGGAG | 0.26 |
| GCACTAAA | 0.0118 |
| AAGCACCA | 0.0436 |
| CCTAAAGG | 0.0292 |
| GAAGCTGC | 0.406 |
| ATGGCGCG | 0.116 |
| TCATTGGA | -0.0473 |
| GCTATTTA | -0.162 |
| ATTTGCAC | 0.0134 |
| AAGCGCCT | 0.0782 |
| AACGTCTA | 0.00101 |
| CAATTAGC | -0.0933 |
| ATTACTGG | 0.362 |
| AGCTAGGA | 0.0251 |
| CCAGCCAC | 0.0313 |
| GCCGGAAC | 0.247 |
| GCTTCAAA | 0.192 |
| AGTGGATG | 0.394 |
| ACTAAATC | 0.0396 |
| AACAGGAT | 0.318 |
| AGACCTCC | -0.282 |

| Sequence | PBM E-score |
| --- | --- |
| ACGTCCCC | -0.0668 |
| CAGGATCA | -0.179 |
| CGTTCATA | -0.0211 |
| GATCCCCA | 0.28 |
| GGATGCTA | 0.44 |
| GAGGTGCA | -0.125 |
| GCTGCCAC | 0.301 |
| AGTAGACG | 0.302 |
| CGGTTCCA | 0.189 |
| ACTGCACC | 0.014 |
| AATTCCCA | -0.0967 |
| CCGGTTGA | 0.0186 |
| ATTTTTTG | 0.228 |
| AACGCTGA | -0.0701 |
| GACCTAGC | -0.152 |
| ACTATTGC | 0.0299 |
| GAGTGGAA | 0.316 |
| AAGAAGGT | 0.122 |
| CGAAGCTA | 0.198 |
| ACAGAGGT | 0.0543 |
| TAGTCTGA | -0.0964 |
| AAAATTGC | -0.203 |
| AAAGGAAG | 0.361 |
| AGTGGATA | 0.0533 |
| AGTCCGGA | 0.0284 |

| Sequence | PBM E-score |
| --- | --- |
| ATGGTTCC | 0.0654 |
| ATACGTAC | -0.00136 |
| AAATTTTG | 0.088 |
| GCGGAAGC | 0.314 |
| ATCCGGAC | -0.106 |
| GGAACCAC | 0.284 |
| CAGGCCCG | -0.263 |
| GATTCGCC | 0.0655 |
| GAACCCCC | 0.0349 |
| AATGGGAT | 0.28 |
| ACCGACGC | -0.0878 |
| GGGCTCCA | 0.318 |
| TACCGTGA | 0.0127 |
| CAAGCCCA | -0.244 |
| ACTGGAGG | 0.206 |
| AACATTCG | -0.0406 |
| GATGGCCA | -0.214 |
| CTAGCCAC | -0.154 |
| CCTGAGAG | -0.131 |
| AGCCAAGC | -0.0873 |
| GTACCTAC | -0.0043 |
| CAATGGGG | 0.00495 |
| ACCGTCCT | -0.196 |
| TGAACCCA | 0.0317 |
| CGGGGTCA | -0.096 |

| Sequence | PBM E-score |
| --- | --- |
| CCCGGACG | -0.0526 |
| GGAAACCC | 0.106 |
| CGAATGGC | 0.137 |
| CCACTAAA | 0.314 |
| AGCAGCAA | 0.0994 |
| CGACTCGA | -0.0795 |
| CTGGACGC | 0.412 |
| AACCCAGG | 0.056 |
| AGCACCAC | 0.235 |
| CGGTGCCC | 0.231 |
| AGACGGAA | -0.0525 |
| CATCCAAG | -0.0862 |
| AACCAACA | 0.0425 |
| CTTACCCC | -0.052 |
| ACTTTAAA | 0.0642 |
| CGTAGACG | -0.0412 |
| ACGGATGC | 0.183 |
| GAAGCTTA | 0.136 |
| AGGCTCCA | 0.263 |
| GCTCGAGA | -0.166 |
| CAATCTCC | 0.0196 |
| ATCCACTG | 0.0833 |
| CACCACTA | 0.298 |
| CTTCCTAA | 0.294 |
| AAGCGTCA | -0.0114 |

| Sequence | PBM E-score |
| --- | --- |
| GCTAGCCA | -0.232 |
| TATGCCCA | -0.14 |
| ACTCTTCT | 0.0323 |
| CAATCGGG | 0.0633 |
| ATGGAAGA | -0.0302 |
| CGGTAGCA | -0.0732 |
| AAGGATGT | 0.0399 |
| AAAGGAAC | 0.219 |
| AACGAAGC | 0.00062 |
| ACTACCCA | -0.135 |
| CTGGTGCA | 0.216 |
| GCCTCCAC | -0.0325 |
| ATCCTACG | -0.00941 |
| GCAGCTGA | 0.336 |
| AGCTAGAG | -0.226 |
| AGCACCCG | 0.282 |
| ACCTATCC | 0.0168 |
| CGAGCCAC | -0.116 |
| AATGCCAC | -0.0507 |
| GCGCTTCA | -0.0425 |
| ATCCTTAC | 0.0414 |
| GAATGGAA | 0.225 |
